Bioassay records deposited in PubChem by Buhrlage Lab, Dana-Farber Cancer Institute and Novartis Institutes for BioMedical Research (Cambridge, Mass).
USP7 block: inhibitors of human USP7 deubiquitinase | Ubiquitin carboxyl-terminal hydrolase 7 (Homo sapiens), Q93009 | purified USP7, Ub-rhodamine cleavage fluorescence | inhibition, % at 20 µM | hit rate 0.3% among 47,000
USP10 block: inhibitors of human USP10 deubiquitinase; purified USP10, Ub-rhodamine fluorescence, 60 min; hit rate 1.1% among 47,000; inhibition, % at 20 µM
Target sequence (Q14694 whole entry, looked up): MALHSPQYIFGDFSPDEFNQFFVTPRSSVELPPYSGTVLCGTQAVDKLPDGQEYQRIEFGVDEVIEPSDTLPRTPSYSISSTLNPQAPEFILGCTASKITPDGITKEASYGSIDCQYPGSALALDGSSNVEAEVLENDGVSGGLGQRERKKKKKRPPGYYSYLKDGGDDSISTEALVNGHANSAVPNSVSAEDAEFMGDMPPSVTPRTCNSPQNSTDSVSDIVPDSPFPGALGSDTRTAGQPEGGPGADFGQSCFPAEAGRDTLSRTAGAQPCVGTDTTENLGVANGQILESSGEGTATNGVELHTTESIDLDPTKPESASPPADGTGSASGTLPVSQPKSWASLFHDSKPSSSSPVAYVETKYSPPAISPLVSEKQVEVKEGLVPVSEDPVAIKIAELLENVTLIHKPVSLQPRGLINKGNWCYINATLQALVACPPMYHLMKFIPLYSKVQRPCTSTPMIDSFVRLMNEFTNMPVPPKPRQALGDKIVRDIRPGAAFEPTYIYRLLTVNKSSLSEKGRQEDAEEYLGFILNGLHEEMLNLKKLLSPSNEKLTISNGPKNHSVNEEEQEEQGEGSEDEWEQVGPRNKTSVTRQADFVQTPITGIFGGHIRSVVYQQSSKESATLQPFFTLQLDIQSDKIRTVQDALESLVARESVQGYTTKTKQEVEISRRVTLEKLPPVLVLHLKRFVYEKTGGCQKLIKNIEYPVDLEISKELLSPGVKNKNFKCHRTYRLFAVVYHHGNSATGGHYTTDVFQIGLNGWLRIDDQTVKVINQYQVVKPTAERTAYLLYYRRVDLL
OTUD3 block: inhibitors of human OTUD3 deubiquitinase; purified OTUD3, Ub-rhodamine fluorescence, 2 h; inhibition, % at 25 µM; OTU domain-containing protein 3 (Homo sapiens), Q5T2D3; AID 1645858, 2021; hit rate 0.7% among 47,000
UCHL1 block: inhibitors of human UCHL1 deubiquitinase; Ubiquitin carboxyl-terminal hydrolase isozyme L1 (Homo sapiens), P09936; hit rate 0.2% among 47,000; AID 1645859, 2021; purified UCHL1, Ub-rhodamine cleavage fluorescence; inhibition, % at 20 µM
USP28 block: inhibitors of human USP28 deubiquitinase; purified USP28, Ub-rhodamine cleavage fluorescence, 30 min; Ubiquitin carboxyl-terminal hydrolase 28 (Homo sapiens), Q96RU2; hit rate 3% among 47,000; AID 1645857, 2021; inhibition, % at 25 µM
Each line names hits and unclear results; the compound was inactive in the other large screens. An excerpt weighted towards active compounds, which were near 4.2% of everything screened. Rule as the data show it: active = inhibition above about 30%; inactive = the rest.

Cn1nccc1-c1cncc(CC2CCN(C(=O)C(C)(C)C)CC2)n1	none
COc1ccccc1-c1nc(-c2nnn(-c3ccc(C)cc3)c2C)no1	none
CCOc1ccc(NC(=O)COc2cccc3c2CCN(CC)C3=O)cc1	USP28 block 74.7
O=C(Nc1ccc2c(c1)OCO2)C1CC(=O)N(CCc2ccccc2)C1 (stereo not given)	none
O=C(CN(CC(=O)NCc1ccccc1Cl)c1nc2ccccc2s1)NCc1ccccc1Cl	USP10 block 36
COc1ccccc1CNC(=O)CCCCn1c(=O)c2ccccc2n(Cc2ccc(C)cc2)c1=O	USP10 block 35.3
COc1c(C)c(C(O)C(C)O)c2[nH]c3ccc(CC=C(C)C)cc3c2c1O (stereo not given)	USP28 block 48
CCOc1ccc(-c2cc3nc(C4CCN(C(=O)OC(C)(C)C)CC4)c(C(=O)Nc4cc(F)ccc4F)cn3n2)cc1	OTUD3 block 31
Cc1csc(-c2[nH]ncc2-c2ccsc2)n1	USP28 block 34
CC(=O)c1sc(NCc2ccc(C)cc2)nc1C	USP28 block 49.6
O=C(CCc1nnc2n(Cc3ccccc3)c(=O)c3ccccc3n12)NCC1CCCO1 (stereo not given)	none
O=C1CC(C(=O)Nc2ccccc2F)n2nc(-c3ccccc3)cc2N1 (stereo not given)	USP28 block 55.9
COc1ccccc1CNC(=O)CCCCn1c(=O)c2ccccc2n(Cc2ccccc2C#N)c1=O	none
CC(=O)c1ccc(NC(=O)COc2coc(CN3CCc4ccccc4C3)cc2=O)cc1	none
O=S(=O)(Nc1ccc2oc(-c3ccncc3)nc2c1)c1ccccc1	USP28 block 32.1
COc1ccccc1-c1nc(-c2nnn(Cc3ccc(C)cc3)c2C)no1	USP28 block 71.9
CC(C)Oc1ccc(C(=O)OCC(=O)Nc2ccc(Oc3ccccc3)cc2)cc1	none
CC(=O)Nc1ccc(SCc2nnc(-c3ccccc3)o2)cc1	USP28 block 44.6
COC1C(CO)O[C@@H](O[C@H](C[C@@]2(C)[C@H](C)CCC(=O)[C@@H]2C)/C(C)=C/Cc2c(O)c(Cl)c(C)c(C=O)c2O)C(O)C1O (stereo not given in full)	none
O=C(COc1cccc2c1CCN(Cc1cccnc1)C2=O)Nc1ccc2c(c1)OCCO2	USP28 block 89.8
COc1ccccc1CNC(=O)C1c2ccccc2C(=O)N1Cc1ccc(C)cc1 (stereo not given)	OTUD3 block 51.9
CCCCCC(=O)C(CCCC)c1oc(=O)c(CCCC)c(O)c1CCCC (stereo not given)	USP10 block 39.1
Cc1ccc(CN2CCC(c3nc(-c4ccncc4)n[nH]3)CC2)o1	none (no result: USP28 block)
Cc1ccc(Cn2ccc(NC(=O)c3cc(-c4ccco4)on3)n2)cc1	none
Cc1sc2ncnc(OCC(=O)c3cc(F)ccc3F)c2c1C	none
O=c1c2ccccc2nc(N2CCN(Cc3ccccc3)CC2)n1-c1ccccc1	none
CCCCN1CC(C(=O)Nc2ccc(C(=O)Nc3ccc(C(N)=O)cc3)cc2)CC1=O (stereo not given)	USP10 block 41
O=C(Nc1ccccc1)c1cc(-c2ccncc2)n[nH]1	none
Cc1cccc(OCc2nc(-c3ccnc(N4CCCC4)c3)no2)c1	USP28 block 32.0
CCCn1c(=O)[nH]c2c(C(=O)N3CCc4ccccc4C3)snc2c1=O	none
Cc1nc2nc(C(c3ccccc3)c3ccccc3)[nH]n2c(=O)c1Cc1ccccc1	USP10 block 34
O=C(CN(Cc1ccccc1)S(=O)(=O)c1ccccc1)NCc1ccccc1Cl	none
O=C(N[C@@H]1C[C@H]2Oc3ccccc3N[C@H]2[C@@H]1O)c1ccc(F)cc1	none
COc1cc(OC)cc(C(=O)N2CCC(C(=O)Nc3ccc4c(c3)OCCO4)CC2)c1	USP28 block 49.3
CN1C(=O)c2cc(NC(=O)c3ccccc3)ccc2Oc2ccccc21	USP28 block 41.3
O=C(Cn1c(=O)n(Cc2ccncc2)c(=O)c2ncccc21)Nc1ccccc1	none
COc1cc(OC)cc(C(=O)N2CCC(C(=O)Nc3cccc4ccccc34)CC2)c1	none
Cc1sc2ncnc(OCc3ccc([N+](=O)[O-])cc3)c2c1C	USP28 block 46
Cc1ccc(C)c(NC(=O)COC(=O)c2sc3cc(F)ccc3c2Cl)c1	none
O=C(Nc1ccc(F)c(Cl)c1)c1ccc(N2CCCCS2(=O)=O)cc1Cl	USP28 block 52
CCCN1C(=O)CCc2cc(NC(=O)c3ccccc3)ccc21	none
